Experimental data from PubChem BioAssay AID652039 (The Scripps Research Institute Molecular Screening Center, 2013).
Hit rate of the full screen: of about 370,000 compounds, about 3,300 (0.89%) were called active. This excerpt belongs to a sample that is enriched for actives. Unmarked numbers belong to inactive results.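 Rule for the calls: active = activation above the mean of all tested compounds plus 3 SD, computed per campaign excluding outliers beyond control limits (cut at about 13% in these data); inactive = the rest.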

target: Kallikrein-7 (Homo sapiens) (UniProt P49862); test: activation of human kallikrein-7 proenzyme – biochemical, fluorescence intensity, primary screen (AID 652039); settings: purified proKLK7, EDANS-DABCYL substrate fluorescence; at 7 µM; stronger effect = higher value; 100% is mature enzyme control, 0% vehicle
Sequence (P49862 whole entry, looked up): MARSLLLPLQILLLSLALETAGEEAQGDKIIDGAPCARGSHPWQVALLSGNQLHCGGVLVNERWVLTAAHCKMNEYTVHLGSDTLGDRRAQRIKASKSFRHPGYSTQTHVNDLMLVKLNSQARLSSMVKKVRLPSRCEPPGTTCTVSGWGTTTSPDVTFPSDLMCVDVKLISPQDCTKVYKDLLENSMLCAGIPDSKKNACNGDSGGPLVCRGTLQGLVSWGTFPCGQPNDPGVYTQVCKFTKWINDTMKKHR

Row | Structure (SMILES) | activation
1 | Cc1cc(=O)oc2c3c(cc(OCC(=O)NCCC(=O)N[C@@H](C)C(=O)O)c12)OC(C)(C)CC3 | 47.4% (active)
2 | CC(C)(C)C(=O)N1CCC[C@@]1(CO)C(=O)O | 0.12%
3 | Cc1c(C(C)c2ccccc2O)[nH]c2ccccc12 (configuration not stated) | 0.01%
4 | C[C@@H](NC(=O)c1ccccc1OCC(=O)Nc1ccc(I)cc1)C(=O)N(C)Cc1ccccc1 | -0.35%
5 | CC(C)Nc1ncnc2c1nnn2Cc1ccccc1 | 0.3%
6 | Nc1c(-c2ccc(F)cc2)cnc2ncnn12 | 0.09%
7 | c1csc(-c2nnc(SCc3nc4ccccc4[nH]3)o2)c1 | 1.12%
8 | COCCCNC(=O)C[C@H]1C[C@@]2(C(=O)OC)C(=C[C@H](C(C)(C)C)O[C@@H]2C)N(Cc2ccc(Cl)cc2Cl)C1=O | -0.25%
9 | C=CCn1c(N)c(S(=O)(=O)c2cccs2)c2nc3ccccc3nc21 | 26.2% (active)
10 | Cc1ccc2nc3c(cc(C(=O)NCCc4ccccc4)c(=N)n3CC3CCCO3)c(=O)n2c1 (configuration not stated) | 25.4% (active)
11 | Cc1ccccc1CN1CCCCC(NC(=O)c2cccc(C#N)c2)C1=O (configuration not stated) | -1.15%
12 | CN(CCO)c1cccc2c1S(=O)(=O)N(Cc1cn(Cc3ccc(C(F)(F)F)cc3)nn1)Cc1ccccc1O2 | 1.21%
13 | Cc1cccc(N(C)C(=O)c2cc3c(=O)[nH]c4ccc(C)cc4c3s2)c1 | -0.34%
14 | COc1ccccc1C(=O)COC(=O)CNS(=O)(=O)c1ccc(NC(C)=O)cc1 | 0.48%
15 | CCCCNC(=O)C[C@H]1C(=O)N(Cc2ccc(OC)cc2)C2=CCCC[C@@]21C(=O)OCC | -0.1%
16 | CC(CN1CCOCC1)OC(=O)c1ccc(C(C)(C)C)cc1 (configuration not stated) | 0.72%
17 | COCCCNC(=O)/C(C#N)=C/c1c(N2CCCCCC2)nc2ccccn2c1=O | 8.31%
18 | COc1ccc(C(=O)COC(=O)c2ccc3ccccc3n2)cc1 | 0.19%
19 | COC(=O)c1cc(S(=O)(=O)N2CCN(c3ccccc3C)CC2)cn1C | 0.47%

Row | Structure (SMILES) | activation
20 | COc1ccc2c(C(C)c3ccc(N)cc3)cn(C)c2c1 (configuration not stated) | -0.2%
21 | Nc1nonc1-n1nnc(C(=O)N/N=C/c2cc(Br)ccc2O)c1CSC1=NCCS1 | -0.67%
22 | CC(=O)Nc1ccc(-c2cn3cccnc3n2)cc1 | 64.7% (active)
23 | Cc1ccc(NC(=O)Nc2cc(C)nn2-c2ccccc2)cc1 | 0.53%
24 | CC(C)Oc1ccc(CCc2nnc(SCC(=O)O)n2-c2ccccc2)cc1 | 0.35%
25 | Cc1cc(C(=O)OCC(=O)NCc2ccco2)c(C)n1-c1ccccc1 | 0.45%
26 | O=C(OC12CCCN(C1)/C(=C/c1cccnc1)C2)C1CCCC1 (configuration not stated) | 0.01%
27 | COc1cc(NC(=O)C2CCCN(S(=O)(=O)c3ccc(C(C)(C)C)cc3)C2)cc(OC)c1 (configuration not stated) | 0.22%
28 | O=C1NC(c2ccccc2)Oc2ccccc21 (configuration not stated) | -2.02%
29 | COc1cc2c(cc1OC)C(C(C)C)=NC(C)(C)C2 | 85.2% (active)
30 | Cc1c(CC(=O)NCC(=O)NCC(=O)O)c(=O)oc2cc3oc4c(c3cc12)CCCC4 | -11.5%
31 | O=C(NC1CCC1)c1ccc(C#Cc2cccc(F)c2)c[n+]1[O-] | -0.32%
32 | CN(C(=O)c1cc2c(=O)n3ccccc3nc2s1)C1CCCCC1 | 25.8% (active)
33 | O=C(NCc1ccc(Cl)cc1)C1CCCN(c2nc3ccccc3o2)C1 (configuration not stated) | 0.03%
34 | C/C(=C\c1ccccc1)C1NC(=O)c2c(sc3c2CCCC3)N1 (configuration not stated) | 12.6% (active)
35 | O=C(Oc1c(-c2ccco2)oc2ccccc2c1=O)c1cccnc1 | 18.9% (active)
36 | C[C@H](C(=O)N(C)c1ccccc1)[C@@H](O)c1ccc2ccccc2c1 | -0.85%
37 | Cc1c(C)c2c(OCC(=O)N[C@@H](C(=O)O)c3ccccc3)cc3c(c2oc1=O)CCC(C)(C)O3 | 39.6% (active)
38 | COC(=O)C1CN(Cc2cn(Cc3ccc(F)cc3)nn2)CCS(=O)(=O)N1Cc1ccc(Cl)cc1 (configuration not stated) | -0.37%

Row | Structure (SMILES) | activation
39 | Cc1ccccc1Nc1c(-c2ccccc2)nc2ncccn12 | 0.74%
40 | Cc1ccc(OCc2nnc(SC/C=C/c3ccccc3)n2Cc2ccco2)cc1 | 0.81%
41 | CCCCN(CCCC)CC(O)Cn1c2ccccc2c(=O)c2ccccc21 (configuration not stated) | 22.1% (active)
42 | Cc1nn(-c2ccccc2)c(C)c1NC(=O)COC(=O)c1cc(Cl)ccc1O | 24.7% (active)
43 | Cc1ccc(O)c(CCc2ccccc2)n1 | -0.18%
44 | Oc1ccc2ccc3cccc[n+]3c2c1 | 16.2% (active)
45 | COc1ccc(CN(CCN2CCOCC2)C(=O)c2ccc(C)cc2)cc1OC | 0.42%
46 | COc1ccc(C(=O)NCC2CCCN2S(=O)(=O)c2cccs2)cc1OC (configuration not stated) | 0.25%
47 | COc1ccc(C2CC=C(C(=O)O)C(c3ccccc3F)N2S(=O)(=O)c2ccc(C)cc2)cc1OC (configuration not stated) | 0.12%
48 | CCC(C)[C@@H](C(=O)OC)N(CCc1cn(Cc2ccccc2)nn1)S(=O)(=O)c1ccccc1Br (some centres not stated) | 0.31%
49 | COC(=O)C12C=C3CC(c4ccccc4)=C3C(=O)N1Cc1[nH]c3ccccc3c1C2 (configuration not stated) | -0.28%
50 | COc1ccccc1CCNC(=O)C1CCN(c2nc(C)cc(C)n2)CC1 | -0.66%
51 | O=C(CCl)NC1CCCCN(Cc2cccc(C(F)(F)F)c2)C1=O (configuration not stated) | -0.51%
52 | COc1ccc(N2CCN(C(=O)Cn3cnc4sc(C)c(S(=O)(=O)N5CCOCC5)c4c3=O)CC2)cc1 | -0.12%
53 | Nn1c(SCC(=O)Nc2ccc(S(N)(=O)=O)cc2)nnc1-c1n[nH]c2c1CCC2 | -0.51%
54 | O=C(CSc1nc2c(c(=O)[nH]1)CCCC2)N1CCCCC1 | 0.8%
55 | CC(C)[C@H](NC(=O)Nc1ccc(S(N)(=O)=O)cc1)C(=O)O | -0.23%
56 | COc1cc2c(cc1O)C(SC)=NC(C)(C)C2 | -0.65%
57 | COc1ccnc(NC(=S)N2CCN(c3ncc(C(F)(F)F)cc3Cl)CC2)c1 | 0.32%
